Experimental data published in PubChem BioAssay (Tox21).
Records with an inconclusive call do not appear. Active and inactive are the calls of the source. Unless noted, the call rests on the fitted dose curve.

Columns and labels:
[1] = Nuclear factor erythroid 2-related factor 2/antioxidant responsive element (Nrf2/ARE) small molecule agonists: qHTS cell viability counter screen in human keratinocytes (AID 1919968; active means well fitted curve in the direction sought with a large enough effect in the repeat runs; an effect the other way counts as inactive or inconclusive; further: nearly all actives have a fitted effect of over 55% in size)
Summary of the method: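 Viability counter-screen: KeratinoSens reporter cells, DMSO-delivered compounds, 23 h at 37 C, CellTiter-Fluor fluorescence.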

[2] = Nuclear factor erythroid 2-related factor 2/antioxidant responsive element (Nrf2/ARE) small molecule agonists: luciferase reporter gene qHTS assay in human keratinocytes (AID 1919969); further: nearly all actives have a fitted effect of over 35% in size
[3] = molecular target: Gonadotropin-releasing hormone receptor (Homo sapiens) (UniProt P30968); assay: Human gonadotropin-releasing hormone receptor (GnRHR) small molecule agonists, calcium flux assay in GnRHR-HEK293 cells (AID 1920063); further: nearly all actives have a fitted effect of over 35% in size
Summary of the method: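 Tox21-format agonist screen using human GnRHR-expressing HEK293 cells and a fluorescent calcium dye; kinetic 3-min fluorescence reading after compound addition, 15-point concentration series run in triplicate.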

[4] = molecular target: KiSS-1 receptor (Homo sapiens) (UniProt Q969F8); assay: Human kisspeptin (KISS1R) small molecule agonists, calcium flux assay in KISS1R-HEK293 cells (AID 1920064; active means well fitted curve in the direction sought with a large enough effect in the repeat runs; an effect the other way counts as inactive or inconclusive)
Summary of the method: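 Intracellular calcium mobilization in KISS1R-HEK293 cells was recorded by fluorescence (Ex/Em 480/540) for 3 min following compound addition to cells pre-loaded 1 h with calcium dye.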

[5] = G protein-coupled receptor (GPCR) small molecule agonists, calcium flux assay: HEK293 wild type cell line counter screen (AID 1920065)
Summary of the method: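 In this agonist-mode screen, ATP is the positive control and DMSO the vehicle. Cells grow 18 h before a 1 h dye incubation at 37 C; signal is taken at Ex/Em 480/540 over 3 min.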

[6] = p53 small molecule agonists, cell-based qHTS assay with human liver microsomes (AID 1963577)
Summary of the method: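 Cells carrying a p53-responsive bla reporter were rested 5 h (37 C, 5% CO2) before compound transfer. Human liver microsomes plus NADPH, 0.5 mg/mL final apiece, supplied metabolism during the 16 h 37 C exposure.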

[7] = p53 small molecule agonists, cell-based qHTS assay with rat liver microsomes (AID 1963578)
Summary of the method: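 Fluorescence from a beta-lactamase reporter under a p53 response element was measured after cells had been incubated 16 h at 37 C with test compound and rat liver microsomes plus NADPH (0.5 mg/mL final each).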

[8] = p53 small molecule agonists, cell-based qHTS assay with human liver microsomes: qHTS cell viability counter screen (AID 1963579); further: nearly all actives have a fitted effect of over 45% in size
Summary of the method: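 Seed p53RE-bla cells at 4,000 per well; incubate 5 h at 37 C; add compound, human liver microsomes and NADPH; incubate 16 h at 37 C; add CellTiter-Glo; after 30 min at room temperature, read luminescence.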

[9] = p53 small molecule agonists, cell-based qHTS assay with rat liver microsomes: qHTS cell viability counter screen (AID 1963580); further: nearly all actives have a fitted effect of over 45% in size
Summary of the method: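 p53RE-bla HCT-116 cells were exposed 16 h at 37 C to compounds with rat liver microsomes (0.5 mg/mL) and NADPH (0.5 mg/mL). Viability was measured in the same wells as ATP content by CellTiter-Glo luminescence.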

[10] = molecular target: 5-hydroxytryptamine receptor 2A (Homo sapiens) (UniProt P28223); assay: 5-hydroxytryptamine receptor 2A (HTR2A) small molecule antagonists, cell-based qHTS assay (AID 1963586); further: nearly all actives have a fitted effect of over 45% in size
Summary of the method: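 Antagonist-mode intracellular calcium assay: DOI (4 nM) added after 5 min compound pre-incubation at room temperature to dye-loaded HTR2A-CHO cells. Fluorescence followed for 3 min, sampled every second.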

[11] = molecular target: 5-hydroxytryptamine receptor 2A (Homo sapiens) (UniProt P28223); assay: 5-hydroxytryptamine receptor 2A (HTR2A) small molecule agonists, cell-based qHTS assay (AID 1963587); further: nearly all actives have a fitted effect of over 30% in size
Summary of the method: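 CHO cells stably expressing human HTR2A, plated 18 h, loaded with calcium dye 1 h at 37 C. Agonist mode: compounds added and intracellular calcium fluorescence recorded kinetically for 2 min at 1 sec intervals.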

[12] = molecular target: Muscarinic acetylcholine receptor M1 (Homo sapiens) (UniProt P11229); assay: Cholinergic receptor muscarinic 1 (CHRM1) small molecule antagonists, cell-based qHTS assay (AID 1963588); further: nearly all actives have a fitted effect of over 40% in size
Summary of the method: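 CHRM1-CHO calcium-flux assay, antagonist mode. Cells were seeded 18 h, dye-loaded 1 h at 37 C and given compound for 5 min at RT, then acetylcholine was added at 50nM. FDSS fluorescence was read 3 min; 15 concentrations, three runs.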

[13] = molecular target: Muscarinic acetylcholine receptor M1 (Homo sapiens) (UniProt P11229); assay: Cholinergic receptor muscarinic 1 (CHRM1) small molecule agonists, cell-based qHTS assay (AID 1963589); further: nearly all actives have a fitted effect of over 35% in size
Summary of the method: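 Stable CHRM1-CHO cells (human receptor) were incubated 18 h, dye-loaded for 1 h at 37 C and exposed to test compounds for agonist activity, with calcium-dependent fluorescence followed kinetically.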

[14] = cAMP Responsive Elements (CRE) small molecule antagonists, cell-based qHTS assay (AID 1963591; active means well fitted inhibition curve with a large enough effect in the signal ratio in the repeat runs, not every such curve was filed as active; the % refers to the signal ratio)
Summary of the method: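 qHTS in CRE-bla HEK 293T cells: compound in DMSO, then 0.25 uM NKH477 (final), 3 h at 37 °C/5% CO2; beta-lactamase FRET read-out after 2 h substrate incubation.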

[15] = molecular target: Beta-2 adrenergic receptor (Homo sapiens) (UniProt P07550); assay: Adrenergic beta2 receptor (ADRB2) small molecule antagonists, cell-based qHTS assay (AID 1963592); further: series mostly up to about 92 µM; nearly all actives have a fitted effect of over 50% in size
Summary of the method: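 Cells (CHO, stable ADRB2 overexpression) incubated 18-20hr at 37C; compounds added from DMSO; agonist mix (1nM isoproterenol, 100uM IBMX, 25uM Ro-20-1724) added; 0.5hr RT; d2-cAMP and anti-cAMP-cryptate added; 1hr RT; 665/615 nm read.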

[16] = molecular target: Beta-2 adrenergic receptor (Homo sapiens) (UniProt P07550); assay: Adrenergic beta2 receptor (ADRB2) small molecule agonists, cell-based qHTS assay (AID 1963593);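 further: CHO cells stably overexpressing human ADRB2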
Summary of the method: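 CHO cells stably over-expressing ADRB2 were plated overnight at 37C, then dosed with compounds plus a stimulation mix containing 100uM IBMX and 25uM Ro-20-1724 for 0.5hr at room temperature. cAMP was measured by HTRF competition, 1hr.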

[17] = molecular target: D(2) dopamine receptor (Homo sapiens) (UniProt P14416); assay: Dopamine D2 receptor (DRD2) small molecule agonists, cell-based qHTS assay (AID 1963594); further: nearly all actives have a fitted effect of over 35% in size
Summary of the method: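 HEK293 cells stably expressing human DRD2, pre-treated with PDE inhibitor Ro20-1724 (0.1 mM final) and compound 10 min at room temperature, then stimulated with NKH477 (200nM […]) for 30 min. cAMP read by HTRF (665/620 nm).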

[18] = cAMP Responsive Elements (CRE) small molecule agonists, cell-based qHTS assay (AID 1963590)
Summary of the method: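 FRET-based beta-lactamase readout (LiveBLAzer B/G, 2 h RT) quantified CRE activation in HEK 293T CRE-bla cells after 3 h treatment with DMSO-dissolved compounds.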

[19] = molecular target: D(2) dopamine receptor (Homo sapiens) (UniProt P14416); assay: Dopamine D2 receptor (DRD2) small molecule antagonists, cell-based qHTS assay (AID 1963595; active means well fitted inhibition curve with a large enough effect in the signal ratio in the repeat runs, with a control signal flat; the % refers to the signal ratio)
Summary of the method: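 Stable D2 receptor HEK293 line, 24 h after seeding. Compound preincubated 10 min, then quinpirole (12 nM) with forskolin analogue NKH477 (200 nM), 30 min, room temperature. Detection by time-resolved FRET of cAMP.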

[20] = p53 small molecule agonists, cell-based qHTS assay (AID 1963582; active means well fitted activation curve with a large enough effect in the signal ratio in the repeat runs, not every such curve was filed as active; the % refers to the signal ratio)
Summary of the method: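 Agonist activity was scored from beta-lactamase FRET fluorescence in p53RE-bla cells treated 16 h at 37 C with compounds in DMSO, substrate incubation being 2 h at room temperature.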

Measured: Potency

Chain of Muscarinic acetylcholine receptor M1 (Homo sapiens) (P11229 whole entry, looked up): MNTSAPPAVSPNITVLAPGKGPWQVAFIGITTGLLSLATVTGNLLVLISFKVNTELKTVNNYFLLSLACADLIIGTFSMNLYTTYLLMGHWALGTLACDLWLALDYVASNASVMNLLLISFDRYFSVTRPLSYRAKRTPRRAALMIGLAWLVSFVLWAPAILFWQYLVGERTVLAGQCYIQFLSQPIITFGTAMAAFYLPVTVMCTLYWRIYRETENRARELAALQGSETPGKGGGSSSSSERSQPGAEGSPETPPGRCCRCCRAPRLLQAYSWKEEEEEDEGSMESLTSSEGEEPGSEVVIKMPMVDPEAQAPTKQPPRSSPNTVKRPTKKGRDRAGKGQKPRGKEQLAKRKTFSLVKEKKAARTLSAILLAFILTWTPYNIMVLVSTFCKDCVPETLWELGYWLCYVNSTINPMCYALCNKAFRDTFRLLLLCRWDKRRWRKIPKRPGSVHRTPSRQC
Chain of 5-hydroxytryptamine receptor 2A (Homo sapiens) (P28223 whole entry, looked up): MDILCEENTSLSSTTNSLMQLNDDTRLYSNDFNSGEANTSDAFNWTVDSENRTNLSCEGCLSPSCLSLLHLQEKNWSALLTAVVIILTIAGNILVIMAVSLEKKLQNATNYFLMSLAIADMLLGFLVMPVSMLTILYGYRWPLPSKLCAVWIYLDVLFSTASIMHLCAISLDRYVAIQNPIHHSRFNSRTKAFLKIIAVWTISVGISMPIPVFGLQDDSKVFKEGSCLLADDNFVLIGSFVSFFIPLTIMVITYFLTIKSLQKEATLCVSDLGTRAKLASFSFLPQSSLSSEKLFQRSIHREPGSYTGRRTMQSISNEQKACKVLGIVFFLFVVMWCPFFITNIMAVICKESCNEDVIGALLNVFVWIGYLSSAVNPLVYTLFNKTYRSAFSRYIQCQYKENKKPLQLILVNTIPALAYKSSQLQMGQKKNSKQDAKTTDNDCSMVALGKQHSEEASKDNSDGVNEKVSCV
Chain of KiSS-1 receptor (Homo sapiens) (Q969F8 whole entry, looked up): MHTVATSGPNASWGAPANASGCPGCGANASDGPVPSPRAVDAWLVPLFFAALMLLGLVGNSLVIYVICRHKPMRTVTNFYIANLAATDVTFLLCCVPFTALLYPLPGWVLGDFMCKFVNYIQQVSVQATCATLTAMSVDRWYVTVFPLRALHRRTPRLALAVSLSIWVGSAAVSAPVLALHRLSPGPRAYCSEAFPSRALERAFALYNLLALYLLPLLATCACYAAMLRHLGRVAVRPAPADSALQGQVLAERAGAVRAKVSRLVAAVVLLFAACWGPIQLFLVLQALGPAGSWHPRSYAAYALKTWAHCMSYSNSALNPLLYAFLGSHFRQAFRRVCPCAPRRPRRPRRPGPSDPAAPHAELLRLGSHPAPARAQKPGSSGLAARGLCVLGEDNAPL
Chain of Gonadotropin-releasing hormone receptor (Homo sapiens) (P30968 whole entry, looked up): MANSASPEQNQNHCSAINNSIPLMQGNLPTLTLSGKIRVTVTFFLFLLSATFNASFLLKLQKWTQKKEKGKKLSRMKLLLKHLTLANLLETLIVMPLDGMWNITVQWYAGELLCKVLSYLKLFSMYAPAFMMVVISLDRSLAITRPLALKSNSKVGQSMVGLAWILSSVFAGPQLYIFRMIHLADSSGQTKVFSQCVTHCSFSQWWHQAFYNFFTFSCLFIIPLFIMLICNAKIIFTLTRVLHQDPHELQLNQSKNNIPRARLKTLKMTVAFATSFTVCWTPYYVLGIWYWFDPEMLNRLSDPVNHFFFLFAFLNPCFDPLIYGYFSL
Chain of D(2) dopamine receptor (Homo sapiens) (P14416 whole entry, looked up): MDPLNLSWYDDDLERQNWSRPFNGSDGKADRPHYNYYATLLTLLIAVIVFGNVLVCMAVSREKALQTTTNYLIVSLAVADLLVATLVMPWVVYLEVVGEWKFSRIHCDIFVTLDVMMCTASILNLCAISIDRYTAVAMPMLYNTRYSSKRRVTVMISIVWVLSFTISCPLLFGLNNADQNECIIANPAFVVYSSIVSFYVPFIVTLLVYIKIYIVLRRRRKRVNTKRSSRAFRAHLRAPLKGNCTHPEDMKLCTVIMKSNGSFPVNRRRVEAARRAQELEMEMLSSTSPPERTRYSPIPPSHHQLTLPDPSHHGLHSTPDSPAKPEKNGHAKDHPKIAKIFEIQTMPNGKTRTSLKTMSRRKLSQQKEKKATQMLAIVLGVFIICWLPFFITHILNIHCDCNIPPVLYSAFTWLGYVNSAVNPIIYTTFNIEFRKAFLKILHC
Chain of Beta-2 adrenergic receptor (Homo sapiens) (P07550 whole entry, looked up): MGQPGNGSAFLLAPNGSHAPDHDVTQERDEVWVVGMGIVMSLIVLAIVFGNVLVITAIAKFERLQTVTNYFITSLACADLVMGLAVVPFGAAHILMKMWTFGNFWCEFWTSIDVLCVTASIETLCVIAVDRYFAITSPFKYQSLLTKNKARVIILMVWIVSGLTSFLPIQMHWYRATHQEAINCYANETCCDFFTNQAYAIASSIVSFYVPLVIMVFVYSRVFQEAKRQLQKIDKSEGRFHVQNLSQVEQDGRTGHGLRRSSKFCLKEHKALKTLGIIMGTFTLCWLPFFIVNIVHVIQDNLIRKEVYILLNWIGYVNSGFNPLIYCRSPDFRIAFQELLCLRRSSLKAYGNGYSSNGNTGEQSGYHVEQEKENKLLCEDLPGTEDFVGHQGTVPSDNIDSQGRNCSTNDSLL

CCCCCC(=O)OCC
not listed: [18] | [19] | [20]
inactive: all other assays above

CN1CC(=O)N/C1=N/C(=O)Nc1cccc(Cl)c1
not listed: [14] | [20]
inactive: all other assays above

CC(CCl)OC(C)CCl (stereo unspecified)
not listed: [10] | [14] | [16]
inactive: all other assays above

c1cnc2c(n1)CCCC2
not listed: [9] | [15]
inactive: all other assays above

Cc1cnc(C)c(C)n1
not listed: [9] | [14] | [15] | [16]
inactive: all other assays above

OCCN(CCO)CCN(CCO)CCO
not listed: [9] | [16] | [19]
inactive: all other assays above

CC1CCC(C(C)CS)CC1S (stereo unspecified)
not listed: [9] | [16]
inactive: all other assays above
